“And” between values parts separate entries of the source, which are not always exact repeats. Identical values can stand only once. Results filed as inconclusive are left out. Values without a mark were called inactive. The source made the active and inactive calls. Calls come from the whole dose curve; as a rule, active = well fitted cell-killing curve with a large enough effect in the repeat runs; inconclusive = weak or mixed curves, or effect the other way; inactive = flat fitted curve, though single readings scatter.
Experiment: cAMP Responsive Elements (CRE) small molecule antagonists, cell-based qHTS assay: qHTS cell viability counter screen (AID 2060913); note: nearly all actives have a fitted effect of over 40% in size
Conditions: CRE-bla HEK293T viability, CellTiter-Glo luminescence, 5 h; series mostly up to 92.4 µM; viability change, negative = cytotoxic: at the top concentration
Outline: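 Cytotoxicity read in the same wells as the CRE-bla HEK293T antagonist assay: after 3 h compound with 0.25 uM NKH477 final and 2 h beta-lactamase substrate, CellTiter-Glo luminescence measured.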
% is set by controls: 0 for no effect and ±100 for the full control effect; potency is the fitted concentration of half-maximal effect.

SMILES	viability change, negative = cytotoxic	Potency
Cc1ccnc(NS(=O)(=O)c2ccc(N)cc2)n1	1.17% [at 42.5 µM]	
C#C[C@]1(O)CC[C@H]2[C@@H]3CCC4=Cc5oncc5C[C@]4(C)[C@H]3CC[C@@]21C		inactive
O=C(c1ccco1)N1CCNCC1	8.59% [at 42.5 µM]	
O=c1[nH]c(=O)c2cn[nH]c2[nH]1	-0.724%	
CC(=O)c1ccc(C(C)=O)cc1	1.19%	
Cc1cccc(N(C)C(=S)Oc2ccc3c(c2)C2CCC3C2)c1 (stereo not given)	-10.3% [at 42.5 µM]	
Nc1c(NC/C=C\COc2cc(CN3CCCCC3)ccn2)c(=O)c1=O	-0.847% [at 18.9 µM]	
CC(C)(C)NC(=O)[C@@H]1C[C@@H]2CCCC[C@@H]2CN1C[C@@H](O)[C@H](Cc1ccccc1)NC(=O)[C@H](CC(N)=O)NC(=O)c1ccc2ccccc2n1		61.9 µM (active)
COc1cc(C(=O)NCc2ccc(OCCN(C)C)cc2)cc(OC)c1OC	-1.18% [at 42.5 µM]	
On1nnc2ccccc21	-4.02%	
CC1(c2ccccc2)OC(C(=O)O)=CC1=O (stereo not given)	-3.57% [at 42.5 µM]	
C=C1C[C@@]23CC[C@H]4[C@@](C)(CCC[C@@]4(C)C(=O)O[C@@H]4O[C@H](CO)[C@@H](O)[C@H](O)[C@H]4O)[C@@H]2CC[C@]1(O[C@@H]1O[C@H](CO)[C@@H](O)[C@H](O[C@@H]2O[C@H](CO)[C@@H](O)[C@H](O)[C@H]2O)[C@H]1O[C@@H]1O[C@H](CO)[C@@H](O)[C@H](O)[C@H]1O)C3	0.803%	
CCN(CC#N)c1cccc(C)c1	-0.294%	
COc1ccccc1/C=C/C=O		inactive
Cc1ccc2cccnc2c1	1.44%	
CCCCNc1ccc(C(=O)OCCN(CC)CC)cc1	0.65% [at 42.5 µM]	
Cc1onc(-c2c(Cl)cccc2Cl)c1C(=O)Cl	-0.779% [at 42.5 µM]	
CC(C)(C)c1ccc(OC2CCCCC2O)cc1 (stereo not given)	-17.1%	
NC(=O)[C@@H]1CSSCCC(=O)N[C@@H](CCCCN=C(N)N)C(=O)NCC(=O)N[C@@H](CC(=O)O)C(=O)N[C@@H](Cc2c[nH]c3ccccc23)C(=O)N2CCC[C@H]2C(=O)N1	-4.2% [at 42.5 µM]	
CCCCOCC	13.4%	

SMILES	viability change, negative = cytotoxic	Potency
CCOCCO		inactive
O=C1OC(OC(=O)c2cccnc2Nc2cccc(C(F)(F)F)c2)c2ccccc21 (stereo not given)	1% [at 42.5 µM]	
OCCN(CCO)c1nc(N2CCCCC2)c2nc(N(CCO)CCO)nc(N3CCCCC3)c2n1	-0.0519% [at 42.5 µM]	
CO/N=C1\CN(c2nc3c(cc2F)c(=O)c(C(=O)O)cn3C2CC2)CC1CN (stereo not given)	-0.36% [at 42.5 µM]	
O=CN1CCCCC1	5.02%	
N[C@@H](CSCCCO)C(=O)O	1.17% [at 18.9 µM]	
CCCCOCCOC(=O)COc1cc(Cl)c(Cl)cc1Cl	0.603%	
Nc1ccccc1Nc1ccccc1	9.47%	
COc1ccccc1C=O	16.4%	
O=c1cc[nH]c(=O)[nH]1		inactive
CC/C=C\CCOC(=O)CC	9.62%	
Cc1ccc(N=Nc2c(O)ccc3ccccc23)c(C)c1	1.74% [at 42.5 µM]	
COc1cc([C@@H]2c3cc4c(cc3[C@H](O)[C@H]3COC(=O)[C@H]23)OCO4)cc(OC)c1OC		inactive
COc1ccc(C(=O)/C(Br)=C\C(=O)O)cc1	10.4%	
Nc1ccccc1N		inactive
CCCC(=O)O[C@]1(C(=O)CCl)[C@@H](C)C[C@H]2[C@@H]3CCC4=CC(=O)C=C[C@]4(C)[C@@]3(F)C(=O)C[C@@]21C	-15.4% [at 42.5 µM]	
Nc1ncnc2c1ncn2[C@H]1CC[C@@H](CO)O1	15.1%	
CN(C)c1ccc(C(=C2C=CC(=[N+](C)C)C=C2)c2ccccc2)cc1		15.4 µM (active) and 11.9 µM (active) and 10.6 µM (active)
Cc1cc(=O)oc2cc(N(C)C)ccc12	0.1%	
NNc1nnc(NN)c2ccccc12	1.28% [at 42.5 µM]	
